The results in this text go back to PubChem BioAssay (EPA / NIEHS).

Where “and” joins values, the source holds several entries; their conditions need not be identical. Equal entries are not always repeated. Inconclusive results are not listed. Some structures have more than one record in an assay (separate samples or runs), and their calls can disagree. Calls of active or inactive are those of the source. The calls were made as follows, unless noted: active = hit-call score of the fitted dose curve at least 0.9, where 1 is the maximum; inconclusive = response in the unintended direction; inactive = score below 0.9.

Experiment [1] concerns the target human Norepinephrine Transporter (NET), SLC6A2 (gene 6530) (UniProt P23975). Description: NVS_TR_hNET: NovaScreen (NVS) Transporter Assay for human Norepinephrine Transporter (NET) (AID 2283377).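 As to AC50: displacement of radioligand from human NET seen as loss of scintillation signal.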 The gist of the method: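 Cell-free radioligand binding using CHO-derived membrane protein expressing human NET, read by filter scintillation counting 1 h after dosing; loss of signal vs DMSO. Initial duplicate screen at 25 uM, actives retested in concentration series.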

The target of experiment [2] is Estrogen receptor beta (Homo sapiens) (UniProt Q92731). Description: OT_ER_ERbERb_1440: Odyssey Thera (OT) 24-hour HEK293T Protein-Complementation Assay for Estrogen Receptor-beta/-beta Homodimer (AID 2283380).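 Also: scored as signal increase over DMSO baseline for both agonists and antagonists.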 The gist of the method:
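HEK293T cells stably expressing ER beta LBD (aa 310-547) homodimer fragment-complementation reporter, dosed 24 h. Cells formaldehyde-fixed, Draq5-stained; gain in nuclear (agonist) or nuclear plus cytoplasmic (antagonist) fluorescence versus DMSO read by laser scanning cytometry.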

Experiment [3] addresses Bile acid receptor (Homo sapiens) (UniProt Q96RI1). Kind of experiment: OT_FXR_FXRSRC1_0480: Odyssey Thera (OT) 8-hour HEK293T Protein-Complementation Assay for Farnesoid X receptor/SRC-1 Co-activator (AID 2283383). The gist of the method:
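HEK293T protein-fragment complementation assay: FXR and SRC-1 coactivator are fused to reporter fragments, and their interaction restores a fluorescent reporter. Readout was taken 8 h after dosing, with gain of signal fit relative to DMSO.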

Experiment [4] has the same target. Description: OT_FXR_FXRSRC1_1440: Odyssey Thera (OT) 24-hour HEK293T Protein-Complementation Assay for Farnesoid X receptor/SRC-1 Co-activator (AID 2283384). The procedure, abridged:
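HEK293T cells, 24 h after chemical dosing. FXR–SRC-1 coactivator interaction read as fluorescence from protein-fragment complementation of a split reporter. Gain of signal fitted against DMSO baseline.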

In experiment [5] the target is Norway rat Vesicular Monoamine Transporter (VMAT2), neurotransmitter transporter, Slc18a2 (gene 25549) (UniProt Q01827). Description: NVS_TR_rVMAT2: NovaScreen (NVS) Transporter Assay for Norway rat Vesicular Monoamine Transporter (VMAT2), neurotransmitter transporter (AID 2283376).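 Also: actives lower the bound radioligand signal below the DMSO level.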 The procedure, abridged:
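Radioligand displacement binding on rat forebrain tissue preparation, filter-based scintillation read-out 1 hour after dosing. Primary screen in duplicate at 25 uM, then concentration series for actives; loss of signal versus DMSO.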

For experiment [6], the target named is Agonist Androgen Response Element (ARE), AR (gene 367) (UniProt P10275). Description: OT_AR_ARELUC_AG_1440: Odyssey Thera (OT) 24-hour CHO-K1 Luciferase Assay for Agonist Androgen Response Element (ARE) (AID 2283379). The gist of the method:
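CHO-K1 cells carrying an ARE-driven luciferase reporter were exposed to compounds for 24 h. Luminescence was then read after adding a D-luciferin/ATP mix, and activity was scored as a gain in signal over DMSO vehicle.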

Experiment [7] has as its target rat Serotonin Transporter (SERT), Slc6a4 (gene 25553) (UniProt P31652). Description: NVS_TR_rSERT: NovaScreen (NVS) Transporter Assay for rat Serotonin Transporter (SERT) (AID 2283375). The procedure, abridged:
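Rat forebrain membranes; radioligand displacement at SERT read by filter-based scintillation counting, 1 h after dosing. Screened in duplicate at 25 uM, actives then run in concentration series; loss of signal versus DMSO baseline.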

Experiment [8] has as its target Estrogen receptor (Homo sapiens) (UniProt P03372). Description: OT_ERa_GFPERaERE_0480: Odyssey Thera (OT) 8-hour HeLa Transcription Induction Assay for Estrogen Receptor (AID 2283381; active = hit-call score of the fitted dose curve at least 0.9, where 1 is the maximum; inactive = score below 0.9). The procedure, abridged:
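HeLa cells expressing GFP reporter under estrogen response element, imaged 8 h after dosing. GFP induction quantified by high-content fluorescence microscopy image analysis; gain of signal fitted versus DMSO.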

Experiment [9] has the same target. Kind of experiment: OT_ERa_GFPERaERE_0120: Odyssey Thera (OT) 2-hour HeLa Transcription Induction Assay for Estrogen Receptor (AID 2283382). The gist of the method: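 HeLa cells were dosed for 2 h, then GFP reporter induction was quantified by fluorescence microscopy with high-content image analysis. Gain of signal fitted against DMSO baseline.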
Experiment [10] addresses mouse Estrogen Receptor alpha (Era), Esr1 (gene 13982) (UniProt P19785). Kind of experiment: NVS_NR_mERa: NovaScreen (NVS) Nuclear Receptor Binding Assay for mouse Estrogen Receptor alpha (Era) (AID 2283378).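 Also: hit means loss of bound radioligand signal relative to DMSO.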 The gist of the method:
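Cell-free radioligand competitive displacement binding, read by filter-based scintillation counting 18 h after dosing. Primary screen run in duplicate at 25 uM, actives retested in concentration series; loss of signal versus DMSO.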

Chain of Estrogen receptor (Homo sapiens) (P03372 whole entry, looked up): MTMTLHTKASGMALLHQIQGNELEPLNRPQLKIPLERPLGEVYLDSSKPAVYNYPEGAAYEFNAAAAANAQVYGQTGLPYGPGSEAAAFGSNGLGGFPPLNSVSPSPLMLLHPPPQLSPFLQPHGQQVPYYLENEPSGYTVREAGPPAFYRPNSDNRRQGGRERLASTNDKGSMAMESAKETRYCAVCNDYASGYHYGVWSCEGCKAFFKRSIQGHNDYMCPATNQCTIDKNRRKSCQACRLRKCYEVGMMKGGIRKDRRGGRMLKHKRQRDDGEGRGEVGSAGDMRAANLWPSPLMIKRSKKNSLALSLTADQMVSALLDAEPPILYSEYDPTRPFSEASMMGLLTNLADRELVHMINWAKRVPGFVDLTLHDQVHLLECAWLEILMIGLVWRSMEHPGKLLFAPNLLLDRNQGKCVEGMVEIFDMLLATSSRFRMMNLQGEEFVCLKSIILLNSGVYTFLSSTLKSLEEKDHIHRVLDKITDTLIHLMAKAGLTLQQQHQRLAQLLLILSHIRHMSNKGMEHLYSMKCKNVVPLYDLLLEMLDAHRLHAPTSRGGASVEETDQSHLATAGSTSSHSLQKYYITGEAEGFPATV
Chain of Bile acid receptor (Homo sapiens) (Q96RI1 whole entry, looked up, the tested form may be a part): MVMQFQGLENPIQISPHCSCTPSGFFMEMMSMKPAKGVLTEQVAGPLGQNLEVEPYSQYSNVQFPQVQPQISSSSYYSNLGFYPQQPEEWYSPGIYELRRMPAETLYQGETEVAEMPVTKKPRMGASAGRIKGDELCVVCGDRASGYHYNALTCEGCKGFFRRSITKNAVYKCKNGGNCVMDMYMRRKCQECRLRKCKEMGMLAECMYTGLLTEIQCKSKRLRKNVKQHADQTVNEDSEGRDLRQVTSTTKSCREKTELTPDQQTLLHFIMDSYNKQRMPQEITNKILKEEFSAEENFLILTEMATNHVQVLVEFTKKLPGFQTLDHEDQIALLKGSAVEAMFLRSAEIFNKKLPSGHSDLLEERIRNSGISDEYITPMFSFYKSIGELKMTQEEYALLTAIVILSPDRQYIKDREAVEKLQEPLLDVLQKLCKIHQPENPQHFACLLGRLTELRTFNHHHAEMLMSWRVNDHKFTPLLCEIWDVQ
Chain of Estrogen receptor beta (Homo sapiens) (Q92731 whole entry, looked up, the tested form may be a part): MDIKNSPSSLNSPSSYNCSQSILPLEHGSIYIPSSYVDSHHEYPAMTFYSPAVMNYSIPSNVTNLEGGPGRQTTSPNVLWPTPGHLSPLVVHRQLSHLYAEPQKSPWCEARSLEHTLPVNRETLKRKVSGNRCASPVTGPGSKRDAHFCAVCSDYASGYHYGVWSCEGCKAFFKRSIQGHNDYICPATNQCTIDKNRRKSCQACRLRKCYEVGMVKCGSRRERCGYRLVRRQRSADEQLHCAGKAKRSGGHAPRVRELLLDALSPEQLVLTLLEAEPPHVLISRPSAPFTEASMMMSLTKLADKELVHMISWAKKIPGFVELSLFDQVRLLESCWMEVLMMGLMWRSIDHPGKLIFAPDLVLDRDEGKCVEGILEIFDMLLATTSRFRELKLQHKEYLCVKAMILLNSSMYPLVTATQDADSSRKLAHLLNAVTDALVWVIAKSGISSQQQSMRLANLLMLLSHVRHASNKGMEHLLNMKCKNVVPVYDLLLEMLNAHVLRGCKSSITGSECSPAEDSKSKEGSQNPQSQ
Chain of Agonist Androgen Response Element (ARE), AR (gene 367) (P10275 whole entry, looked up): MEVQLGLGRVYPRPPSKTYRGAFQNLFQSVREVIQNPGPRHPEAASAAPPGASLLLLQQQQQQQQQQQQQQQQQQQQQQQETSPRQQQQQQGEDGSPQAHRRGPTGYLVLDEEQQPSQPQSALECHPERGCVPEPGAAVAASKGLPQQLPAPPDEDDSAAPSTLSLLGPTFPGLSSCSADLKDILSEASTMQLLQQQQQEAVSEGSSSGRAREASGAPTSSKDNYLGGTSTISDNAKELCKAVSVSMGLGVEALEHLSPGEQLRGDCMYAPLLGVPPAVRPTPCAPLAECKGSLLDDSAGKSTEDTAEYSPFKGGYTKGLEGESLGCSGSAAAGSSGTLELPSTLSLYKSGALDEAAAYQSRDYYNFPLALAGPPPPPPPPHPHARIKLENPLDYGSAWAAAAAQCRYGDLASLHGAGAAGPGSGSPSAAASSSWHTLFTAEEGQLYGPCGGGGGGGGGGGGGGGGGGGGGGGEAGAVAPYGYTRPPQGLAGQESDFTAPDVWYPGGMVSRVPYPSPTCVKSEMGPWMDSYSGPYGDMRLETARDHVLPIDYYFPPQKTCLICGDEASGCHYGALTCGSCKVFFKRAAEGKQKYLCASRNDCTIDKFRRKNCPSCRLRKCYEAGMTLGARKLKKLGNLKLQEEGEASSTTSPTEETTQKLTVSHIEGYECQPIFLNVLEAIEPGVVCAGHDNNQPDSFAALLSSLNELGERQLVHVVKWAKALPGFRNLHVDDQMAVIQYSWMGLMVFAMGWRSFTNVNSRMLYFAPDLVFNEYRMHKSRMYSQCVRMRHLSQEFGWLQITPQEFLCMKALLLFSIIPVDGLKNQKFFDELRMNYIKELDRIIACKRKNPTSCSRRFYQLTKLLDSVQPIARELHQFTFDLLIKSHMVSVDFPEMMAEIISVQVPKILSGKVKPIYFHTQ
Chain of rat Serotonin Transporter (SERT), Slc6a4 (gene 25553) (P31652 whole entry, looked up): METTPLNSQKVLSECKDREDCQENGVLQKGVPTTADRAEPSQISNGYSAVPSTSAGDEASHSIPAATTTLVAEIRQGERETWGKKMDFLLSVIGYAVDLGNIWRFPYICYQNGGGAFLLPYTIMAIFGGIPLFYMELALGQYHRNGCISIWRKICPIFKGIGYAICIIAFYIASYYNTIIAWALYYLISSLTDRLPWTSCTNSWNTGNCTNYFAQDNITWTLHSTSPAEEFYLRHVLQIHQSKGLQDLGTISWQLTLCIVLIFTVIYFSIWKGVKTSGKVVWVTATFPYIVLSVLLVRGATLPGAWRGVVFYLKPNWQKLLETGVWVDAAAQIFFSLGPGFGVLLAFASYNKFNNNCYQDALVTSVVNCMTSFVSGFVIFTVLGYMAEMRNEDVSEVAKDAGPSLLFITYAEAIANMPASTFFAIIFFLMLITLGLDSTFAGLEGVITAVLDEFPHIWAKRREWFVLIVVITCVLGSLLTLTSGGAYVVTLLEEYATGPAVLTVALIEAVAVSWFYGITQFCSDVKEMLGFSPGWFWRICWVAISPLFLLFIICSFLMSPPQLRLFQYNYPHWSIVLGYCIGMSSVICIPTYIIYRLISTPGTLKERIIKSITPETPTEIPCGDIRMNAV
Chain of human Norepinephrine Transporter (NET), SLC6A2 (gene 6530) (P23975 whole entry, looked up): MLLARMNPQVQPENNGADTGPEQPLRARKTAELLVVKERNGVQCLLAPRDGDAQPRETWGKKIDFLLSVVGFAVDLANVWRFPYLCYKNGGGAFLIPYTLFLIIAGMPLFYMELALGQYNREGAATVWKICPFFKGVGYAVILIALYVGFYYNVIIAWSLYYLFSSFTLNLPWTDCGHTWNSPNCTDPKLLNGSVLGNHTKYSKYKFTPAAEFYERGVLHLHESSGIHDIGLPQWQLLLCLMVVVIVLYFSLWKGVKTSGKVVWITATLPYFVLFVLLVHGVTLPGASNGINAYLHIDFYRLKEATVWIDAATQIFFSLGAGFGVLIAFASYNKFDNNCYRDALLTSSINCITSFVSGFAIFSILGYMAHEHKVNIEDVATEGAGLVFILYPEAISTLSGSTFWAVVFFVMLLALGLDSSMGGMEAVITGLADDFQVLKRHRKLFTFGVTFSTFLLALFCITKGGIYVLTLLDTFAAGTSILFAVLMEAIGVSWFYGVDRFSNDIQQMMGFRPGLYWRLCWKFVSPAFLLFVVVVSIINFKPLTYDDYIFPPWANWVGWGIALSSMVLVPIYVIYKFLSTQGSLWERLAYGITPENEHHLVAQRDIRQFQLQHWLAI
Chain of mouse Estrogen Receptor alpha (Era), Esr1 (gene 13982) (P19785 whole entry, looked up): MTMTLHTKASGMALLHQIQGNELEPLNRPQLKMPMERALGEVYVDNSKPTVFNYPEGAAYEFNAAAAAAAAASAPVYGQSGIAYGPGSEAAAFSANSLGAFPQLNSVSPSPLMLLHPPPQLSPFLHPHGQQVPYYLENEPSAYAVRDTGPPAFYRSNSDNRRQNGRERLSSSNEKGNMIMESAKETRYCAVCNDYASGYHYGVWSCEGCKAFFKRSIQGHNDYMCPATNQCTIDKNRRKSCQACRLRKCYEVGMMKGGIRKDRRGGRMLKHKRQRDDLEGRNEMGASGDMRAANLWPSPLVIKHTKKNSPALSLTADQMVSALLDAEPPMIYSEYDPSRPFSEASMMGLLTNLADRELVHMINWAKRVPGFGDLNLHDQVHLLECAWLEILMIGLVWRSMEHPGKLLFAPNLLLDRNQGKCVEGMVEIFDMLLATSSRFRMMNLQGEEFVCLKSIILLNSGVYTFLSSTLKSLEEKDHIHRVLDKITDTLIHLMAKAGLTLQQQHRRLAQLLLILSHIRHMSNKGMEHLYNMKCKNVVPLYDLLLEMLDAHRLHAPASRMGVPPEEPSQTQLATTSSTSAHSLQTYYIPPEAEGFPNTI
Chain of Norway rat Vesicular Monoamine Transporter (VMAT2), neurotransmitter transporter, Slc18a2 (gene 25549) (Q01827 whole entry, looked up): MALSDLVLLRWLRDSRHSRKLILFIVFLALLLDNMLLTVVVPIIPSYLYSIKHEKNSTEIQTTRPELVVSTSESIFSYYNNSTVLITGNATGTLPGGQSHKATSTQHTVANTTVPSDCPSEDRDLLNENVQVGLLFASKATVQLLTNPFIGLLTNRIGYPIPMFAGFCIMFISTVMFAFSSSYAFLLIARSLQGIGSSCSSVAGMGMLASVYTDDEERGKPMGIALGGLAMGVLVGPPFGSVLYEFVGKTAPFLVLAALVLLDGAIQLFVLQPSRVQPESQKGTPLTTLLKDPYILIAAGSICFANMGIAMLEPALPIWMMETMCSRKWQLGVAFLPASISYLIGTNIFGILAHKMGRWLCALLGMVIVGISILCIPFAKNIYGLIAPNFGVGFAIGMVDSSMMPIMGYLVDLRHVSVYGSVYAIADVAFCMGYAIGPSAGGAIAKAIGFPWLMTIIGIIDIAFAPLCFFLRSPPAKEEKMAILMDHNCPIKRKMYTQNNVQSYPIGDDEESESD

What is called AC50 is the concentration giving half of the maximal activity seen. On to `Cc1cc(N=Nc2ccccc2C)ccc1N`, for which the AC50 in experiment [1] was 12.4 µM (active); in experiment [2] it was 12.2 µM (active). For the same compound, the compound was called inactive in experiment [3].
In the case of `COP(=S)(OC)SCN1C(=O)c2ccccc2C1=O`, the half-maximal activity concentration (AC50) in [1] was 2.04 µM (active). The call in experiment [2], in experiment [3] and in experiment [4] was inactive.
Consider `CCCCCCCCOC(=O)c1ccc(C(=O)OCCCCCCCC)c(C(=O)OCCCCCCCC)c1`, for which the compound was classed as inactive in experiment [5], in experiment [2], in [3] and in [4].
For the compound `CCC(C)c1ccc(O)cc1` (stereo not given), the compound was classed as inactive in [5], in experiment [3] and in experiment [4]. Besides, the AC50 in experiment [1] was 9.53 µM (active); in [2], 28.2 µM (active).
Take `Nc1ccc(Cl)cc1N`: the concentration at half-maximal activity (AC50) in experiment [1] is 38.9 µM (active); in [3] it was 35.3 µM (active); in [4] it was 33.8 µM (active). Also, in experiment [6], the compound was called inactive.
Regarding `O=C(Oc1ccc(Br)cc1)N1CCN2CCC1CC2`, the AC50 in experiment [7] was 1.01 µM (active); in [1], 12.8 µM (active). For the same compound, the result in [8] and in experiment [9] was inactive.
As for `COC(=O)Nc1nc2ccccc2[nH]1`, the result in experiment [6] and in [2] was inactive.
On to `[Cl-].[Cl-].[Hg+2]`, for which the half-maximal activity concentration (AC50) in experiment [7] was 25 µM (active); in [1], 0.372 µM (active); in experiment [8], 65.9 µM (active); in experiment [9], 21.5 µM (active). Moreover, in [2], the outcome was inactive.
As to `CC(C)(O)c1cnn2c(-c3ccc(F)c(-c4c(F)cccc4C#N)c3)cnc2n1`, the call in experiment [6] was inactive. Further, the concentration at half-maximal activity (AC50) was 93.7 µM (active) in [2], 35.7 µM (active) in experiment [3] and 64.9 µM (active) in experiment [4].
For `O=C(N[C@H](c1ccccc1)[C@@H]1CN2CCC1CC2)c1c(Cl)ccc(C(F)(F)F)c1Cl`, the values for the AC50 in experiment [7] and in experiment [1] were 0.359 µM (active) and 13.3 µM (active), respectively. The compound was classed as inactive in experiment [2] and in experiment [3].
Consider `Nc1ccc(N=Nc2ccccc2)cc1`, for which the AC50 was 9.76 µM (active) in experiment [1], 35.6 µM (active) in experiment [2] and 12.2 µM (active) in experiment [4]. Also, the outcome in [10], in experiment [8], in experiment [9] and in [3] was inactive.
In the case of `CC(C)(C)C(O)(CCc1ccc(Cl)cc1)Cn1cncn1` (stereo not given), the AC50 in experiment [1] is 14.3 µM (active).
Consider `O=C1CCCO1`, for which the outcome in experiment [6], in experiment [2] and in [4] was inactive.
For `CC(C)N(Cc1ccccc1)C(=O)C(C)(C)C`, the call in experiment [6], in experiment [3] and in [4] was inactive. The half-maximal activity concentration (AC50) in experiment [2] was 41.5 µM (active).
Regarding `CO[C@@H]1[C@H](OC(=O)NC(=O)CCl)CC[C@]2(CO2)[C@H]1[C@@]1(C)O[C@@H]1CC=C(C)C`, the compound was classed as inactive in experiment [6], in experiment [2], in [8] and in [9].
Regarding `CC(C)(OOC(C)(C)c1ccccc1)c1ccccc1`, the outcome in experiment [5] and in experiment [6] was inactive. Also, the AC50 in experiment [2] is 9.59 µM (active); in experiment [3], 58.3 µM (active); in experiment [4] it was 65.1 µM (active).
Take `Cc1ccc(N)c(N)c1`: in experiment [1], the AC50 is 16.4 µM (active). In experiment [2], the compound was called inactive.
For the compound `CCCCCOC(=O)c1ccccc1C(=O)OCCCCC`, the compound was classed as inactive in experiment [10] and in experiment [2]. The AC50 is 13 µM (active) in experiment [8] and 12.1 µM (active) in experiment [9].
For the compound `C=CCc1ccc2c(c1)OCO2`, the call in experiment [5] and in experiment [2] was inactive.
`CC(C)(C)OOC(=O)c1ccccc1`: the compound was classed as inactive in experiment [1] and in experiment [2].
Consider `CCNS(=O)(=O)C(F)(F)C(F)(F)C(F)(F)C(F)(F)C(F)(F)C(F)(F)C(F)(F)C(F)(F)F`, for which the compound was called inactive in experiment [6] and in [3].
In the case of `O=[N+]([O-])C(Br)(CO)CO`, the call in experiment [1], in experiment [2] and in experiment [8] was inactive.
With `O=C(Nc1ccccc1)c1ccccc1I`, in [1], the AC50 is 11.2 µM (active). In addition, the compound was classed as inactive in experiment [2], in experiment [8] and in [9].
For the compound `CCCCCCCCn1sccc1=O`, the compound was classed as inactive in [10], in experiment [2], in experiment [8] and in experiment [9].
Regarding `C[C@]12C=CC3=C4CCC(=O)C=C4CC[C@H]3[C@@H]1CC[C@@H]2O`, the AC50 is 5.68 µM (active) in [7]; 13.3 µM (active) in [5]; 3.65 µM (active) and 4.59 µM (active) and 7.64 µM (active) in experiment [10]; 210 nM (active) and 213 nM (active) and 2.53 nM (active) in experiment [6]; 12.7 µM (active) and 14.2 µM (active) and 12.3 µM (active) in [3]; 21.3 µM (active) and 21.2 µM (active) and 19.5 µM (active) in [4]. The compound was classed as inactive in experiment [10], in experiment [2], in experiment [3] and in experiment [4].
`Nc1ccc([N+](=O)[O-])cc1`: the result in experiment [1], in experiment [6] and in experiment [2] was inactive. In addition, in experiment [4], the AC50 was 13.3 µM (active).
As to `CN(C)[C@@H]1C(=O)C(C(N)=O)=C(O)[C@@]2(O)C(=O)C3=C(O)c4c(O)cccc4[C@@](C)(O)[C@H]3C[C@@H]12`, the compound was called inactive in [1], in experiment [2], in experiment [3] and in [4].
`C[N+](C)(C)CC1CO1` (stereo not given): the half-maximal activity concentration (AC50) in experiment [6] was 26.1 µM (active). The outcome in experiment [2], in experiment [8] and in experiment [9] was inactive.
Take `CCCCOC(=O)c1ccccc1C(=O)OCc1ccccc1`: the result in experiment [5] was inactive. Also, in experiment [2], the concentration at half-maximal activity (AC50) is 12.9 µM (active).
With `ClC1=C(Cl)[C@]2(Cl)[C@H]3[C@H]([C@@H]4C=C[C@H]3C4)[C@@]1(Cl)C2(Cl)Cl`, the compound was classed as inactive in experiment [10], in experiment [8] and in experiment [9].
As for `CCC[CH2][Sn]([Cl])([CH2]CCC)[CH2]CCC`, the AC50 in experiment [7] is 8.54 µM (active); in experiment [1], 0.361 µM (active); in [4], 82 µM (active). In addition, the compound was called inactive in experiment [10], in experiment [8], in [9] and in [3].
